Measured values from the supplement of paper PMC9262897, “Low-cost anti-mycobacterial drug discovery using engineered E. coli” (Nature Communications, 2022).
Counter-ions that a name gives are not always drawn. ± gives the standard deviation of the averaged measurements.

Columns and labels:
Experiment in all cases: growth (OD600 after 10 h); higher = more growth (less inhibition)
[1] = tested on: E. coli TESEC Alr+ wild-type control; details: compound 0.1 mM; raw OD600 reference: median of DMSO wells 0.241, cell-free background 0.041
Experimental: (§1)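 TESEC Mtb Alr E. coli, or the Alr+ wild-type control, in 384-well plates with Prestwick library compounds at 0.1 mM and 1% DMSO, across arabinose induction levels of 1E3 to 1E7 nM. Growth is read as OD600 after 10 h at 37 °C in triplicate biological replicates.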

E. coli TESEC Mtb Alr [2] = details: compound 0.1 mM
Experimental: as §1

E. coli TESEC Mtb Asd = details: compound 0.1 mM
Experimental: (§2)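 TESEC E. coli strains in which the native enzyme is deleted and replaced by arabinose-inducible Mtb Asd, DapB, CysH or TrpD, each grown in its selective medium. Strains were screened against the Prestwick library at 0.1 mM and 1% DMSO in 384-well format at low and high arabinose induction. Growth is read as OD600 after 10 h in triplicate.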

E. coli TESEC Mtb DapB = details: compound 0.1 mM
Experimental: as §2

[3] = tested on: E. coli TESEC Alr+ wild-type control; details: compound 0.1 mM; raw OD600 reference: median of DMSO wells 0.49, cell-free background 0.052
Experimental: (§3)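 TESEC Mtb Alr E. coli (ΔaraC ΔtolC ΔentC Δalr ΔdadX, arabinose-inducible Mtb Alr) or the Alr+ wild-type control strain, grown in defined M9-fructose medium without D-alanine in 96-well plates with Prestwick library compounds at 0.1 mM and 1% DMSO. Low Alr induction is 0.1 µM arabinose and high induction is 10 mM arabinose.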

E. coli TESEC Mtb Alr [4] = details: compound 0.1 mM; remark: listed apart in the source
Experimental: as §3

[5] = arabinose 1000 nM, raw OD600 reference: median of DMSO wells 0.294, cell-free background 0.041
[6] = arabinose 10000 nM, raw OD600 reference: median of DMSO wells 0.264, cell-free background 0.041
[7] = arabinose 100000 nM, raw OD600 reference: median of DMSO wells 0.201, cell-free background 0.041
[8] = arabinose 1000000 nM, raw OD600 reference: median of DMSO wells 0.193, cell-free background 0.041
[9] = arabinose 10000000 nM, raw OD600 reference: median of DMSO wells 0.146, cell-free background 0.041
[10] = arabinose induction (level): High, raw OD600 reference: median of DMSO wells 0.331, cell-free background 0.041
[11] = arabinose induction (level): Low, raw OD600 reference: median of DMSO wells 0.417, cell-free background 0.041
[12] = arabinose induction (level): High, raw OD600 reference: median of DMSO wells […], cell-free background 0.041
[13] = arabinose induction (level): Low, raw OD600 reference: median of DMSO wells 0.227, cell-free background 0.041
[14] = arabinose 100 nM, raw OD600 reference: median of DMSO wells 0.413, cell-free background 0.052
[15] = arabinose 10000000 nM, raw OD600 reference: median of DMSO wells […], cell-free background 0.052

Row | Structure (SMILES) | growth [1] | growth (E. coli TESEC Mtb Alr [2]; [5]) | growth (E. coli TESEC Mtb Alr [2]; [6]) | growth (E. coli TESEC Mtb Alr [2]; [7]) | growth (E. coli TESEC Mtb Alr [2]; [8]) | growth (E. coli TESEC Mtb Alr [2]; [9]) | growth (E. coli TESEC Mtb Asd; [10]) | growth (E. coli TESEC Mtb Asd; [11]) | growth (E. coli TESEC Mtb DapB; [12]) | growth (E. coli TESEC Mtb DapB; [13]) | growth [3] | growth (E. coli TESEC Mtb Alr [4]; [14]) | growth (E. coli TESEC Mtb Alr [4]; [15])
1 | CCN(CC)C(=O)Nc1ccc(OCC(O)CNC(C)(C)C)c(C(C)=O)c1 (stereo not drawn) [Celiprolol HCl] | 0.215 ± 0.0023 | 0.292 ± 0.0042 | 0.247 ± 0.0042 | 0.221 ± 0.028 | 0.171 ± 0.0053 | 0.135 ± 0.0071 | 0.245 ± 0.048 | 0.341 ± 0.089 | 0.192 ± 0.009 | 0.264 ± 0.058 | 0.455 ± 0.027 | 0.421 ± 0.0097 | 0.356 ± 0.014
2 | NC[C@@H]1O[C@@H](O[C@H]2[C@H](O)[C@@H](O[C@H]3O[C@H](CO)[C@@H](O)[C@H](N)[C@H]3O)[C@H](N)C[C@@H]2N)[C@@H](O)[C@H](O)[C@H]1O [Kanamycin A sulfate] | 0.247 ± 0.0031 | 0.302 ± 0.013 | 0.263 ± 0.0086 | 0.228 ± 0.016 | 0.1781 ± 0.0015 | 0.164 ± 0.0095 | 0.245 ± 0.044 | 0.404 ± 0.073 | 0.202 ± 0.0057 | 0.28 ± 0.056 | 0.495 ± 0.032 | 0.403 ± 0.008 | 0.353 ± 0.014
3 | Nc1nc2c(ncn2COCCO)c(=O)[nH]1 [Acyclovir] | 0.255 ± 0.014 | 0.287 ± 0.021 | 0.2708 ± 0.0022 | 0.239 ± 0.019 | 0.196 ± 0.014 | 0.139 ± 0.0044 | 0.374 ± 0.016 | 0.416 ± 0.047 | 0.206 ± 0.005 | 0.26 ± 0.024 | 0.47 ± 0.04 | 0.413 ± 0.011 | 0.355 ± 0.029
4 | Cc1cccc(C)c1NC(=O)C(C)N (stereo not drawn) [Tocainide hydrochloride] | 0.26 ± 0.0084 | 0.318 ± 0.0085 | 0.269 ± 0.0071 | 0.187 ± 0.014 | 0.1844 ± 0.0016 | 0.145 ± 0.0027 | 0.209 ± 0.016 | 0.433 ± 0.031 | 0.232 ± 0.038 | 0.244 ± 0.06 | 0.483 ± 0.061 | 0.4 ± 0.015 | 0.307 ± 0.023
5 | CC(COc1ccccc1)NC(C)C(O)c1ccc(O)cc1 (stereo not drawn) [Isoxsuprine hydrochloride] | 0.224 ± 0.0098 | 0.29 ± 0.014 | 0.256 ± 0.003 | 0.183 ± 0.011 | 0.156 ± 0.0029 | 0.157 ± 0.0078 | 0.25 ± 0.081 | 0.402 ± 0.079 | 0.202 ± 0.042 | 0.271 ± 0.028 | 0.5 ± 0.066 | 0.413 ± 0.0062 | 0.34 ± 0.02
6 | COc1ccc2cc([C@@H](C)C(=O)O)ccc2c1 [(R) -Naproxen sodium salt] | 0.263 ± 0.0059 | 0.311 ± 0.018 | 0.275 ± 0.0043 | 0.198 ± 0.0079 | 0.183 ± 0.0045 | 0.141 ± 0.0034 | 0.484 ± 0.02 | 0.341 ± 0.077 | 0.196 ± 0.014 | 0.216 ± 0.052 | 0.448 ± 0.03 | 0.408 ± 0.0092 | 0.317 ± 0.0088
7 | CCOC(=O)/C=C(C)/C=C/C=C(C)/C=C/c1c(C)cc(OC)c(C)c1C [Etretinate] | 0.242 ± 0.0089 | 0.308 ± 0.015 | 0.257 ± 0.011 | 0.211 ± 0.0087 | 0.161 ± 0.0097 | 0.151 ± 0.0019 | 0.257 ± 0.042 | 0.341 ± 0.025 | 0.1575 ± 0.0014 | 0.186 ± 0.0064 | 0.544 ± 0.058 | 0.41 ± 0.0092 | 0.344 ± 0.014
8 | COc1cc2nc(N3CCN(C(=O)c4ccco4)CC3)nc(N)c2cc1OC [Prazosin hydrochloride] | 0.242 ± 0.0066 | 0.319 ± 0.019 | 0.239 ± 0.0065 | 0.185 ± 0.008 | 0.147 ± 0.015 | 0.226 ± 0.0067 | 0.263 ± 0.09 | 0.348 ± 0.091 | 0.247 ± 0.023 | 0.285 ± 0.029 | 0.498 ± 0.007 | 0.399 ± 0.013 | 0.3092 ± 0.0026
9 | Cn1c(=O)c2[nH]cnc2n(C)c1=O [Aminophylline] | 0.246 ± 0.005 | 0.292 ± 0.012 | 0.262 ± 0.0083 | 0.196 ± 0.0098 | 0.195 ± 0.0022 | 0.134 ± 0.0058 | 0.287 ± 0.065 | 0.457 ± 0.018 | 0.226 ± 0.017 | 0.234 ± 0.023 | 0.513 ± 0.08 | 0.406 ± 0.015 | 0.355 ± 0.019
10 | CC(=O)Oc1ccccc1C(=O)O [Acetylsalicylic acid] | 0.242 ± 0.003 | 0.2936 ± 0.0015 | 0.292 ± 0.014 | 0.202 ± 0.019 | 0.19 ± 0.01 | 0.147 ± 0.0031 | 0.264 ± 0.051 | 0.314 ± 0.022 | 0.198 ± 0.016 | 0.237 ± 0.054 | 0.504 ± 0.027 | 0.413 ± 0.011 | 0.334 ± 0.012
11 | C#C[C@]1(OC(C)=O)CC[C@H]2[C@@H]3CCC4=CC(=NO)CC[C@@H]4[C@H]3CC[C@@]21CC (mixture of isomers) [Norgestimate] | 0.134 ± 0.0062 | 0.123 ± 0.0052 | 0.0585 ± 0.0036 | 0.136 ± 0.0049 | 0.0563 ± 0.0053 | 0.111 ± 0.0098 | 0.0829 ± 0.015 | 0.0714 ± 0.019 | 0.126 ± 0.0075 | 0.0826 ± 0.025 | 0.185 ± 0.0039 | 0.263 ± 0.013 | 0.0794 ± 0.012
12 | CCN1CCN(c2cc3c(cc2F)c(=O)c(C(=O)O)cn3C2CC2)CC1 [Enrofloxacin] | 0.04133 ± 0.00021 | 0.0446 ± 0.0089 | 0.0393 ± 0.00035 | 0.0406 ± 0.0012 | 0.0391 ± 0.0002 | 0.0419 ± 0.0033 | 0.0465 ± 0.0016 | 0.0466 ± 0.0016 | 0.0496 ± 0.00083 | 0.0487 ± 0.0006 | 0.0543 ± 0.0025 | 0.05387 ± 0.00035 | 0.0522 ± 0.001
13 | Cc1[nH]cnc1CN1CCc2c(c3ccccc3n2C)C1=O [Alosetron hydrochloride] | 0.197 ± 0.0093 | 0.26 ± 0.0044 | 0.233 ± 0.014 | 0.225 ± 0.0049 | 0.178 ± 0.008 | 0.1498 ± 0.001 | 0.287 ± 0.076 | 0.263 ± 0.027 | 0.196 ± 0.017 | 0.262 ± 0.041 | 0.563 ± 0.075 | 0.387 ± 0.012 | 0.289 ± 0.0097
14 | O=C(OCCOCCO)c1ccccc1Nc1cccc(C(F)(F)F)c1 [Etofenamate] | 0.0458 ± 0.00036 | 0.0491 ± 0.0032 | 0.0483 ± 0.00084 | 0.049 ± 0.0019 | 0.0472 ± 0.002 | 0.0499 ± 0.0013 | 0.0525 ± 0.0012 | 0.0509 ± 0.0012 | 0.0997 ± 0.078 | 0.0543 ± 0.0018 | 0.0535 ± 0.0025 | 0.185 ± 0.19 | 0.0516 ± 0.0022
15 | C=CCN1CCCC1CNC(=O)c1cc2nn[nH]c2cc1OC (stereo not drawn) [Alizapride HCl] | 0.234 ± 0.0057 | 0.277 ± 0.0082 | 0.271 ± 0.01 | 0.218 ± 0.025 | 0.191 ± 0.0082 | 0.143 ± 0.0052 | 0.299 ± 0.032 | 0.373 ± 0.05 | 0.217 ± 0.022 | 0.201 ± 0.017 | 0.536 ± 0.045 | 0.406 ± 0.011 | 0.336 ± 0.011
16 | CC[C@H](C)C(=O)O[C@H]1C[C@@H](C)C=C2C=C[C@H](C)[C@H](CC[C@@H]3C[C@@H](O)CC(=O)O3)[C@H]21 [Lovastatin] | 0.256 ± 0.0052 | 0.307 ± 0.01 | 0.0518 ± 0.002 | 0.21 ± 0.017 | 0.0567 ± 0.013 | 0.139 ± 0.0042 | 0.276 ± 0.026 | 0.35 ± 0.065 | 0.163 ± 0.018 | 0.192 ± 0.023 | 0.473 ± 0.043 | 0.43 ± 0.018 | 0.148 ± 0.042
